The list is not random: actives were taken first. Their share in the collection is about 2.9%.
GLP1R inv ag – qHTS of GLP-1 Receptor Inverse Agonists (Inhibition Mode); Glucagon-like peptide 1 receptor (Homo sapiens), P43220; HEK293 GLP-1R CRE-luciferase, luminescence, 24 h; GLP-1R form is constitutively active; Potency, µM (doses to about 38.3 µM), inactives show at the top dose activity change, negative = inhibition, actives largely listed as inhibitors; 410,000 compounds, 1.6% hits; further: potency means the concentration at half of the fitted maximal effect; on the % scale 0 is the no-effect control and ±100 the full control effect; nearly all actives have a fitted effect of over 55% in size
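Inverse agonism was detected as reduced cAMP-driven luciferase luminescence after 24 h compound treatment. The cells were HEK293 clones expressing constitutively active human GLP-1R with the reporter. Reporter-only and GPR119 cell lines served as counterscreen controls.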
p53 reactivation – qHTS assay for re-activators of p53 using a Luc reporter. AID 504706, 2011. H1299 p53-A138V BP100-luciferase reporter, luminescence, 24 h. Potency, µM (titrated, usually from 92.2 µM), without a hit: at the highest dose activity change, positive = activation, actives largely listed as activators. 320,000 compounds, 0.063% hits; further: potency means the concentration at half of the fitted maximal effect; % of control where 0% means no effect; nearly all actives have a fitted effect of over 45% in size
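p53-null H1299 cells stably carrying temperature-sensitive p53-A138V and a BP100-luciferase reporter were pinned with compounds (4-point, 1:5 series) and held 24 hrs at 37 deg C. Luminescence was read 10 min after detection reagent.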
ClpP mod – qHTS Assay for Activators of ClpP; ATP-dependent Clp protease proteolytic subunit (Bacillus subtilis (strain 168)), P80244; purified B. subtilis ClpP, FRET peptide cleavage, 20 min; Potency, µM (titrated, usually from 57.5 µM), for inactives: at the top dose activity change, negative = active; 340,000 compounds, 1.9% hits; AID 651965, 2013; active means well fitted falling curve with a large enough effect; inconclusive means small, poorly fitted or top-dose-only effect; inactive means no such curve, though single readings can be large or run the other way; further: potency means the concentration at half of the fitted maximal effect; the source files actives as falling curves though it sought activators and does not explain the sign; nearly all actives have a fitted effect of over 65% in size
Target sequence (P80244 whole entry, looked up): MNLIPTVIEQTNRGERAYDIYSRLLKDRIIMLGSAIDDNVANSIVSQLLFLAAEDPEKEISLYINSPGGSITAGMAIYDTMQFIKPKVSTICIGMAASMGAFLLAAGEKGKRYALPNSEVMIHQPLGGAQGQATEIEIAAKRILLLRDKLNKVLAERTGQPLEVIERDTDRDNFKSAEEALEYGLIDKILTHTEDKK
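Purified B. subtilis ClpP, 10 microg/mL final in Tris/HCl pH8 with KCl, BSA, glycerol and Tween-20, cleaved an Abz/nitrotyrosine-quenched decapeptide. Fluorescence (ex 320, em 430) was read at 0 and 20 min at room temperature. Delta was normalized to 5.8 microM ADEP and DMSO/no-enzyme controls.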
GLP1R cytotox – qHTS of GLP-1 Receptor Inverse Agonists: Cytotox Screen; Potency, µM (series often up to 38.3 µM), inactives show at the top dose activity change, negative = inhibition, hits mostly inhibitors; HEK293 cAMP-luciferase reporter cells, luminescence, 24 h; AID 624418, 2012; 410,000 compounds, 0.13% hits;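 further: loss of luciferase light is scored as toxicity; potency means the concentration at half of the fitted maximal effect; on the % scale 0 is the no-effect control and ±100 the full control effect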
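A 23 nL compound transfer followed 12 hours of cell culture at 37 deg C; exposure then lasted 24 hr. Luciferase assay detection reagent was dispensed and plates read for luminescence after a 12 min room-temperature wait.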
GLP-1R agonist – qHTS of GLP-1 Receptor Agonists; AID 624172, 2012; HEK293 GLP-1R CRE-luciferase, luminescence, 4-6 h; cells express a hypersensitive GLP-1R form; Potency, µM (highest dose often 45.6 µM), inactives show at the top dose activation, hits mostly activators; 380,000 compounds, 0.007% hits; Glucagon-like peptide 1 receptor (Homo sapiens), P43220; further: potency means the concentration at half of the fitted maximal effect; % of control where 0% means no effect
LDHA inh – qHTS assay for inhibitors of human lactate dehydrogenase | 480,000 compounds, 0.15% hits | activity change, % (values are at about 110 or 230 µM) | purified LDHA, NADH/diaphorase-resazurin fluorescence; hits give low values; in the data active means activity change below about -30%; inconclusive means mostly about -25% to -30%;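 further: plate controls were DMSO wells for no effect and wells without enzyme for full effect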
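Resorufin fluorescence (ex540/em590), read at 0 and 20 min after diaphorase/resazurin addition, reports the NADH left after a 5 min room-temperature reaction of 2 nM human LDH5 with 0.06 mM NADH and 0.2 mM pyruvate.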
An asterisk follows results filed as active; ? = inconclusive; nt = no result shown; [ ] = another dose, or the depositor's remark. Unless noted, the call rests on the fitted dose curve; in most records, active means well fitted curve in the direction sought with a large enough effect; inconclusive means small, poorly fitted or top-dose-only effect, or another doubt; inactive means no such curve, though single readings can be large; an effect the other way counts as inactive or inconclusive.

SMILES | GLP1R inv ag | p53 reactivation | ClpP mod | GLP1R cytotox | GLP-1R agonist | LDHA inh
OCCN(CCO)CC(O)COc1ccc(Br)cc1 (configuration not stated) | ? | -3% | 0% | 3% | -6% | -1
CCOc1cc(OCC)cc(C(=O)NCc2ccco2)c1 | -61% | -8% | 14µM* | 1% | 3% | -1
O=C(Cc1ccccc1)NCCn1ccc2ccccc21 | 15% | 13% | -2% | 2% | -2% | 2
CC1C(=O)N(Cc2cn(Cc3ccco3)nn2)CCS(=O)(=O)N1Cc1ccc(-c2ccccc2)cc1 (configuration not stated) | -15% | nt | -1% | -2% | 1% | -1
Cc1cccc(NC(=O)NCCc2c[nH]c3ccccc23)c1 | 8.9µM* | 0% | -5% | -2% | 3% | 1
CCCC[C@@H]1CCCO[C@@](C(=O)NCc2ccccn2)(C(F)(F)F)C1 | 5µM* | nt | -1% | 19% | -4% | -2
CCc1ccc(NC(=O)CSC2=Nc3ccccc3C3=NC(CC(=O)NC4CCCCC4)C(=O)N23)cc1 (configuration not stated) | ? | nt | 0% | -4% | nt | 1
CCc1cc2c(=O)c(-c3cscn3)coc2c(CN(C)C)c1O | 26% | 7% | 16µM* | 4% | 3% | -2
CCc1ccc(/C=N/NC(=S)NCCc2ccccc2)cc1 | ? | 2% | 4% | ? | 7% | -8
Cc1ccc(S(=O)(=O)N(CC(=O)Nc2cccnc2)c2cc(Cl)ccc2C)cc1 | 10µM* | nt | -1% | -26% | nt | -5
Cc1cc2c(cc1S(=O)(=O)Nc1ccc(F)cc1)n(C)c(=O)c(=O)n2C | 0% | 8% | -1% | 1% | 1% | -4
O=C(N/N=C/c1ccc([N+](=O)[O-])s1)c1ccccc1 | 9% | -6% | nt | -11% | 5% | -63*
Cc1ccc(C(=O)CC(C(=O)c2ccc(C)cc2)S(=O)(=O)c2ccc(C)cc2)cc1 (configuration not stated) | nt | nt | nt | nt | nt | 9
C=CCc1cc(C=O)cc(OC)c1OCc1ccc(Cl)cc1 | 10µM* | 5% | 2% | -5% | 2% | 5
CC1(C(=O)Nc2ccccc2Cc2ccccc2)CCN1Cc1ccccc1Cl (configuration not stated) | ? | nt | -7% | 2% | -6% | -4
COc1ccc(CNC(=S)NCc2ccc(OC)cc2)cc1 | -6% | -2% | nt | -11% | -4% | 0
COc1cc2cc(CN(CCO)C(=O)c3cccs3)c(=O)[nH]c2cc1OC | 14% | 1% | 32µM* | 6% | 0% | 0
CC(=O)Nc1nc(-c2ccc3c(c2)CCN3C(=O)C2CC2)c(C)s1 | 0.63µM* | 11% | nt | 16% | 17% | 2
CCCc1cnc2c(c1SCC(=O)Nc1ccc([N+](=O)[O-])cc1)c(=O)n(C)c(=O)n2C | 2% | nt | -8% | 4% | nt | -6
O=C(O)/C=C/c1cn(Cc2ccccc2)nc1-c1cccnc1 | -1% | 1% | -1% | -20% | 5% | -7
CCCC(=O)Nc1ccc(N2CCN(C(=O)c3ccccc3C)CC2)cc1 | -17% | -2% | 1% | -4% | 1% | 0
Cc1nn(-c2ccc(F)cc2F)c2c1-c1nc(N3CCCC3)ncc1CC2 | -5% | -8% | 32µM* | 2% | 20% | 4
Cc1nc2nc(-c3ccco3)[nH]n2c(=O)c1Cc1ccccc1 | -6% | 1% | 28µM* | 14% | 2% | -7
CCC(=O)N1N=C(c2ccccc2)CC1c1ccccc1 (configuration not stated) | ? | -1% | 0% | -2% | -1% | -5

From PubChem
